# Results reported in PubChem BioAssay (NCATS).
# Where “and” joins values, the source holds several entries; their conditions need not be identical. Identical values can stand only once. Records with an inconclusive call do not appear. A call without a number means that no potency is given here. Unmarked numbers belong to inactive results. Calls of active or inactive are those of the source. The call rests on the fitted dose curve; in most records, active means well fitted curve in the direction sought with a large enough effect; inconclusive means small, poorly fitted or top-dose-only effect, or another doubt; inactive means no such curve, though single readings can be large; an effect the other way counts as inactive or inconclusive. Peptide text beside a SMILES is read from it.
# Assays:
# [1] = target: Cytochrome P450 3A7 (Homo sapiens) (UniProt P24462); experiment: Cytochrome P450 family 3 subfamily A member 7 (CYP3A7) small molecule antagonists: luciferase biochemical qHTS assay (AID 1963596); further: nearly all actives have a fitted effect of over 40% in size
# Cytochrome P450 3A7 (Homo sapiens), sequence (P24462 whole entry, looked up): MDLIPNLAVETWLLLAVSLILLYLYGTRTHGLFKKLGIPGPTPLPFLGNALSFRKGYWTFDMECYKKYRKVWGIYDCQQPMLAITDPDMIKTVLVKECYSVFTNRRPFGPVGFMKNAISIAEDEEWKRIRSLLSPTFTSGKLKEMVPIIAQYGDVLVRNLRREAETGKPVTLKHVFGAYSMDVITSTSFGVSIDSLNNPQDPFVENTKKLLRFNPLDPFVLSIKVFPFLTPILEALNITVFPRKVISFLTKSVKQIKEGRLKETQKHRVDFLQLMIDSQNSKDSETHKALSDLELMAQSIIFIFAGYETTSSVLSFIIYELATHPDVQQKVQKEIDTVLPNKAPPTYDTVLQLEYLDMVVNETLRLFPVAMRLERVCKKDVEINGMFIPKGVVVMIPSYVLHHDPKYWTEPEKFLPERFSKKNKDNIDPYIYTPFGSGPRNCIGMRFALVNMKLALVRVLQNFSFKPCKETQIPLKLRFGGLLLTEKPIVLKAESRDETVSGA
# Method in brief: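 In this luminescent screen, enzyme and proluciferin substrate meet test compound for 10 min before NADPH regeneration solution drives a 1 h room-temperature reaction; detection reagent halts turnover and luminescence is read 20 min later.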
# [2] = Viability qHTS for spleen associated tyrosine kinase inhibitor (SYKi) naive MV4-11 cells (AID 1963823); further: nearly all actives have a fitted effect of over 40% in size; further: potency means the concentration at half of the fitted maximal effect
# Method in brief: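 Cells: MV4-11, SYK inhibitor naive, 500 per well. Treatment: library compounds, 72 hr, 37 C, 5% CO2. Read-out: CellTiter-Glo luminescence after 10 min RT.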
# [3] = Viability qHTS for spleen associated tyrosine kinase inhibitor (SYKi) drug resistant MV4-11 cells (AID 1963824); further: nearly all actives have a fitted effect of over 35% in size; further: potency means the concentration at half of the fitted maximal effect
# Method in brief: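 SYK-inhibitor-resistant MV4-11 AML cells were seeded at 500 per well onto compound and cultured 72 hours (37 °C, 5% CO2). CellTiter-Glo was then added, and after 10 min at room temperature, luminescence gave viability.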
# [4] = Quantitative highthroughput screen to assess conditional lethalithy of NOMO1 cells grown in RPMI1640 with untreated serum (RPMI+s) (AID 1963876); further: nearly all actives have a fitted effect of over 35% in size; further: potency means the concentration at half of the fitted maximal effect
# Method in brief: (§1)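 Each medium arm—HPLM with 10% dialyzed FBS, or RPMI1640 with 5 mM glucose and 10% untreated or dialyzed FBS—was screened against an 11-point, 3-fold compound titration for 48 h at 37 °C, with CellTiter-Glo luminescence as endpoint.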
# [5] = Quantitative highthroughput screen to assess conditional lethalithy of NOMO1 cells grown in RPMI1640 with dialyzed fetal bovine serum (RPMI+ds) (AID 1963877); further: nearly all actives have a fitted effect of over 30% in size; further: potency means the concentration at half of the fitted maximal effect; on Viability: series mostly up to about 46 µM
# Method in brief: as §1
# [6] = Quantitative highthroughput screen to assess conditional lethalithy of NOMO1 cells grown in Human Plasma-Like Medium with dialyzed fetal bovine serum (HPLM+ds) (AID 1963878); further: nearly all actives have a fitted effect of over 35% in size; further: potency means the concentration at half of the fitted maximal effect
# Method in brief: as §1
# [7] = Quantitative highthroughput screen to assess conditional lethalithy of P12 Ichikawa cells grown in Human Plasma-Like Medium with dialyzed fetal bovine serum (HPLM+ds) (AID 1963879); conditions: Potency: viability; further: nearly all actives have a fitted effect of over 35% in size; further: potency means the concentration at half of the fitted maximal effect; on Viability: series mostly up to about 46 µM
# Method in brief: as §1
# [8] = Quantitative highthroughput screen to assess conditional lethalithy of P12 Ichikawa cells grown in RPMI1640 with dialyzed fetal bovine serum (RPMI+ds) (AID 1963880); conditions: Potency: P12-Ichikawa viability; further: nearly all actives have a fitted effect of over 35% in size; further: potency means the concentration at half of the fitted maximal effect
# Method in brief: as §1
# [9] = Quantitative highthroughput screen to assess conditional lethalithy of P12 Ichikawa cells grown in RPMI1640 with untreated serum (RPMI+s) (AID 1963881); conditions: Potency: viability
# Method in brief: as §1
# [10] = Quantitative highthroughput screen to assess conditional lethalithy of SEM cells grown in Human Plasma-Like Medium with dialyzed fetal bovine serum (HPLM+ds) (AID 1963882); further: nearly all actives have a fitted effect of over 35% in size; further: potency means the concentration at half of the fitted maximal effect; on Viability: series mostly up to about 46 µM
# Method in brief: as §1
# [11] = Quantitative highthroughput screen to assess conditional lethalithy of SEM cells grown in RPMI1640 with unreated serum (RPMI+s) (AID 1963883); further: nearly all actives have a fitted effect of over 35% in size; further: potency means the concentration at half of the fitted maximal effect
# Method in brief: as §1
# [12] = Quantitative highthroughput screen to assess conditional lethalithy of SEM cells grown in RPMI1640 with dialyzed fetal bovine serum (RPMI+ds) (AID 1963884); further: nearly all actives have a fitted effect of over 35% in size; further: potency means the concentration at half of the fitted maximal effect; on Viability: series mostly up to about 46 µM
# Method in brief: as §1
# [13] = Cellular viability qHTS for adrenocortical cancer (ACC) cell line SW-13 (AID 1963989); conditions: SW-13 ACC cells viability, CellTiter-Glo, 48 h; activity (max response): hits give low values;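 further: cells grown in serum-free medium with ITS supplement; nearly all actives have a fitted effect of over 65% in size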
# Method in brief: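 48 h treatment, SW-13 in ITS/DMEM serum-free; doses up to 46 uM; readout CellTiter-Glo luminescence; curve fit four-parameter logistic.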
# [14] = Cellular viability qHTS for adrenocortical cancer (ACC) cell line NCI-H295R (AID 1963990); further: nearly all actives have a fitted effect of over 60% in size
# Method in brief: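 Compound titrations (up to 46 uM final) are applied to NCI-H295R cultures for 48 h at 37C. Viable cell number is estimated by CellTiter-Glo signal, normalised to DMSO and doxorubicin controls.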
SMILES,Potency [1],Potency [2],Potency [3],Potency [4],Potency [5],Potency [6],Potency [7],Potency [8],Potency [9],Potency [10],Potency [11],Potency [12],activity (max response) [13],Potency [14]
O=C(OC1C[C@H]2CC[C@@H](C1)[N+]21CCCC1)C(O)(c1ccccc1)c1ccccc1 (some centres undefined),inactive,inactive,inactive,inactive,inactive,inactive,inactive,inactive,inactive,inactive,inactive,inactive,-1.15%,inactive
O=C(O)CSCC(=O)NC1CCSC1=O (centres undefined),inactive,inactive,inactive,inactive,inactive,inactive,inactive,inactive,inactive,inactive,inactive,inactive,1.69% and -8.03%,inactive
N[C@@H]1CONC1=O,inactive,inactive,inactive,inactive,inactive,inactive,inactive,inactive,inactive,inactive,inactive,inactive,0.98% and -6.89%,inactive
COC(=O)[C@H](Cc1ccccc1)NC(=O)[C@@H](N)CC(=O)O (H-Asp-Phe-OMe),inactive,inactive,inactive,inactive,inactive,inactive,inactive,inactive,inactive,inactive,inactive,inactive,0.253% and -5.37%,inactive
C1Cc2[nH]nc(-c3nn[nH]n3)c2C1,inactive,inactive,inactive,inactive,inactive,inactive,inactive,inactive,inactive,inactive,inactive,inactive,1.5%,inactive
CCCCOc1c(C(=O)c2c(F)cc(C)cc2F)cnc2n[nH]cc12,inactive,651 nM (active) and 1.32 µM (active),461 nM (active) and 468 nM (active),inactive,inactive,inactive,inactive,inactive,inactive,,,,-11.6%,
CC(C)Cn1cnc2c(N)nc3ccccc3c21,inactive,inactive,inactive,inactive,inactive,inactive,inactive,inactive,inactive,inactive,inactive,inactive,0.433% and -11.1%,inactive
O=P(O)(O)C(O)(Cc1cccnc1)P(=O)(O)O,inactive,inactive,inactive,inactive,inactive,inactive,inactive,inactive,inactive,inactive,,,11.3% and 10.6%,inactive
N#Cc1ccc(C(c2ccc(C#N)cc2)n2cncn2)cc1,inactive,inactive,inactive,inactive,inactive,inactive,inactive,,inactive,inactive,,inactive,2.79%,
CC(C)Cc1ccc(C(C)C(=O)O)cc1 (centres undefined),inactive,inactive,inactive,inactive,inactive,inactive,inactive,inactive,inactive,,12900 nM (active),,8.32% and 2.38%,inactive
C[N+](C)(C)CC(=O)O,inactive,inactive,inactive,inactive,inactive,inactive,inactive,inactive,,,inactive,inactive,-6.24% and 7.87%,inactive
COc1c(N2CCNC(C)C2)c(F)cc2c(=O)c(C(=O)O)cn(C3CC3)c12 (centres undefined),inactive,18.6 µM (active),14.8 µM (active),inactive,inactive,inactive,inactive,,inactive,743 nM (active),,662 nM (active),-4.21% and 1.72%,inactive
C[C@@H](c1ncncc1F)[C@](O)(Cn1cncn1)c1ccc(F)cc1F,inactive,inactive,inactive,inactive,inactive,inactive,inactive,inactive,,inactive,,,-12.4%,inactive
NC(=O)OCC(COC(N)=O)c1ccccc1,inactive,inactive,inactive,inactive,inactive,inactive,inactive,inactive,inactive,inactive,inactive,inactive,2.38% and -8.33%,inactive
Nc1nc(Cl)nc2c1ncn2[C@H]1C[C@H](O)[C@@H](CO)O1,inactive,0.0934 µM (active),0.148 µM (active),209 nM (active),148 nM (active),132 nM (active),209 nM (active),235 nM (active),,105 nM (active),105 nM (active),66.2 nM (active),,inactive
Cc1cnc(NC(=O)C2=C(O)c3ccccc3S(=O)(=O)N2C)s1,inactive,inactive,inactive,inactive,inactive,inactive,inactive,inactive,inactive,inactive,inactive,inactive,12.3% [middle of 4 runs],inactive
